These results are taken from PubChem BioAssay (NCATS).

Records with an inconclusive call do not appear. Entries that show only a call come without a potency. Values without a mark were called inactive. The source made the active and inactive calls. The call rests on the fitted dose curve; in most records, active means well fitted curve in the direction sought with a large enough effect; inconclusive means small, poorly fitted or top-dose-only effect, or another doubt; inactive means no such curve, though single readings can be large; an effect the other way counts as inactive or inconclusive.
Further: nearly all actives have a fitted effect of over 70% in size.

One experiment in a line: Primary qHTS for inhibitors of nuclear receptor binding SET domain protein 2 (NSD2) in an isogenic RCH-ACV NSD2 p.E1099K mutant (9B) (AID 1645876). Conditions: RCH-ACV NSD2 E1099K (9B) viability, CellTiter-Glo, 72 h; series mostly up to 44.9 µM. (In qHTS, concentration-response curves come from the screen itself.)
Consider `CO[C@H]1C=C2C(CC[C@H](O[C@@H]3O[C@H](CO)[C@@H](O)[C@@H](O)[C@H]3O)C2(C)C)[C@]2(C)CC[C@]3(C)C([C@H](C)C(O)C(C=C(C)C)O[C@@H]4O[C@H](CO)[C@@H](O)[C@@H](O)[C@H]4O)CC[C@@]3(C)C12` (some centres undefined), for which the outcome is “inactive [at 9.23 µM]”.
`COc1cc(/C=C/C(=O)OC2CC(C)=C(C(=O)O)/C2=C/CO[C@@H]2O[C@H](CO)[C@@H](O)[C@H](O)[C@H]2O)ccc1O` (some centres undefined): the Potency entry is “inactive”.
`C=C1CC2(C(=O)O)CC1CCC2C1(C)CCCC2(C)C(=O)OC(O)C21` (centres undefined): the Potency result is “inactive”.
Consider `C=C1[C@@H]2[C@H]3OC(=O)C(=C)[C@@H]3CC[C@@](C)(O)[C@@H]2C[C@@H]1O[C@@H]1O[C@H](CO)[C@@H](O)[C@H](O)[C@H]1O`, for which the Potency entry was “inactive”.
On to `CC1(C)CCCC2(C)C3=C(C(=O)OC3O)C(O)CC12` (centres undefined), for which the Potency result is “inactive”.
In the case of `CC(C#N)C(C)O[C@@H]1O[C@H](CO)[C@@H](O)[C@H](O)[C@H]1O` (some centres undefined), the Potency entry is “inactive”.
Same read-out and setting: the same measure for `CC1=C2C(=O)O[C@@H](c3ccoc3)[C@]2(C)CCC1`: “inactive”; for `CC(C)CC(=O)O[C@@H]1OC=C(CO[C@@H]2O[C@H](CO[C@@H]3O[C@H](CO)[C@@H](O)[C@H](O)[C@H]3O)[C@@H](O)[C@H](O)[C@H]2O)[C@H]2C[C@H](O)[C@@H](CO)[C@@H]12`: “inactive”.
As for `CC(C)C1(O[C@@H]2O[C@H](CO)[C@@H](O)[C@H](O)[C@H]2O)CC=C(CO)CC1` (some centres undefined), the Potency entry was “inactive”.
Still for that read-out and setting: the same measure for `CCOC(=O)[C@H]1O[C@@H]1C(=O)N[C@@H](CC(C)C)C(=O)NCCC(C)C`: “inactive”; for `C=C(C(=O)O)C1CCC(C)C2CCC(=O)OC2(C)C1` (centres undefined): “inactive”.
With `CC1CCC(=O)CC(O)C(O)CC(=O)O1` (centres undefined), the Potency result is “inactive”.
Consider `C=C1[C@@H]2CC[C@@]3(C)[C@H](c4ccoc4)OC(=O)C[C@]13O[C@H]1CC(=O)C(C)(C)[C@H](CC(=O)OC)[C@]12C`, for which the Potency entry was “inactive”.
`CC1C/C=C/C=C\CCCCC(O)C/C=C/C(=O)O1` (centres undefined): the Potency result was “inactive”.
Regarding `CC1CCC2C(C)(C)C(O)CCC2(C)C12Cc1c(O)cc3c(c1O2)C(N)=NC3` (centres undefined), the Potency entry is “inactive”.
With `O=C(O[C@H]1[C@@H]2C=CO[C@@H](O[C@@H]3O[C@H](CO)[C@@H](O)[C@H](O)[C@H]3O)[C@@H]2[C@@]2(CO)O[C@@H]12)c1ccc(O)c(O)c1`, the Potency result was “inactive”.
`C1CCN2CC3C[C@@H](CN4CCCC[C@@H]34)[C@H]2C1`: the Potency result was “inactive”.
On to `CC1CCC2C(C)(C)CC(C)(CO)C2(O)C1C(=O)O` (centres undefined), for which the Potency result is “inactive”.
Take `C=C1CC[C@@H]2[C@](C)(CO[C@@H]3O[C@H](CO)[C@@H](O)[C@H](O)[C@H]3O)CCC[C@@]2(C)[C@@H]1CCC1=CCOC1=O`: the Potency result was “inactive”.
`C=C1CCC[C@]2(C)C[C@]3(O)OC(=O)C(C)=C3C[C@@H]12`: the Potency result was “inactive”.
`C=C1CCC2C(C)(C)C(O)CCC2(C)C1CCC(C)CCOC(=O)CCC(=O)O` (centres undefined): the Potency result is “inactive”.
The same measure, in the same setting: the same measure for `COC(=O)C1(Cc2ccc(O)cc2)OC(=O)C(OC)=C1c1ccc(O)cc1` (centres undefined): “inactive”.
For the compound `CC(=O)O[C@@H]1[C@@H](OC(=O)/C=C/c2ccccc2)[C@H](C)O[C@@H](O[C@H]2[C@@H]3C=CO[C@@H](O[C@@H]4O[C@H](CO)[C@@H](O)[C@H](O)[C@H]4O)[C@@H]3[C@@]3(CO)O[C@@H]23)[C@@H]1OC(C)=O`, the Potency entry was “inactive”.
For the compound `COc1c(OC2OC(CO)C(O)C(O)C2O)ccc(O)c1C(=O)OCc1ccccc1O[C@@H]1O[C@H](CO)[C@@H](O)[C@H](O)[C@H]1O` (some centres undefined), the Potency result was “inactive”.

A further experiment is described as follows: Primary qHTS for inhibitors of nuclear receptor binding SET domain protein 2 (NSD2) in an RCH-ACV wild type WT cells (2C) (AID 1645877). Further: potency means the concentration at half of the fitted maximal effect. The conditions noted are these: RCH-ACV (leukaemia line) NSD2 WT (2C) viability, CellTiter-Glo, 72 h; series mostly up to 44.9 µM.
As for `CCC(=O)O[C@]1(C(=O)CCl)[C@@H](C)C[C@H]2[C@@H]3C[C@H](F)C4=CC(=O)C=C[C@]4(C)[C@@]3(F)[C@@H](O)C[C@@]21C`, the Potency entry was “inactive”.
Turning to `C[C@@H]1CC[C@]2(C)C3(C)CC[C@@]2(OC3=O)[C@@]12C[C@H](c1ccoc1)OC2=O`, the Potency entry is “inactive”.
In the case of `CO[C@H]1C=C2C(CC[C@H](O[C@@H]3O[C@H](CO)[C@@H](O)[C@@H](O)[C@H]3O)C2(C)C)[C@]2(C)CC[C@]3(C)C([C@H](C)C(O)C(C=C(C)C)O[C@@H]4O[C@H](CO)[C@@H](O)[C@@H](O)[C@H]4O)CC[C@@]3(C)C12` (some centres undefined), the outcome is “inactive [at 9.23 µM]”.
Regarding `CCCOc1ccn2c(C(C)=O)cc(-c3ccccc3S(C)(=O)=O)c2c1`, the Potency is 18.6 µM (active).
Consider `COc1cc(/C=C/C(=O)OC2CC(C)=C(C(=O)O)/C2=C/CO[C@@H]2O[C@H](CO)[C@@H](O)[C@H](O)[C@H]2O)ccc1O` (some centres undefined), for which the Potency result was “inactive”.
On the same count and under the same terms, the same measure for `C=C1CC2(C(=O)O)CC1CCC2C1(C)CCCC2(C)C(=O)OC(O)C21` (centres undefined): “inactive”; for `CC(CO[C@@H]1O[C@H](COC(=O)/C=C/c2ccc(O)c(O)c2)[C@@H](O)[C@H](O)[C@H]1O)C1(O)COC(=O)C1` (some centres undefined): “inactive”; for `C=C1[C@@H]2[C@H]3OC(=O)C(=C)[C@@H]3CC[C@@](C)(O)[C@@H]2C[C@@H]1O[C@@H]1O[C@H](CO)[C@@H](O)[C@H](O)[C@H]1O`: “inactive”.
On to `Nc1c(Br)cc(Br)cc1CNC1CCC(O)CC1` (centres undefined), for which the Potency result is “inactive”.
On the same count and under the same terms, for `CC1(C)CCCC2(C)C3=C(C(=O)OC3O)C(O)CC12` (centres undefined) the value was “inactive”.
As for `CC(=O)O[C@@H]1[C@H]2[C@@H](OC(=O)c3ccccc3)[C@@H](C)C[C@]2(O)[C@H](OC(C)=O)[C@@]2(C)[C@@H]3CC(C)(C)C(=O)[C@]3(OC(C)=O)C[C@@]12C`, the Potency entry was “inactive”.
Consider `CC(C#N)C(C)O[C@@H]1O[C@H](CO)[C@@H](O)[C@H](O)[C@H]1O` (some centres undefined), for which the Potency result was “inactive”.
In the case of `CC(C)C(=O)OCC(=O)[C@@]12O[C@H](C3CCCCC3)O[C@@H]1C[C@H]1[C@@H]3CCC4=CC(=O)C=C[C@]4(C)[C@H]3[C@@H](O)C[C@@]12C`, the Potency was 0.0209 µM (active).
As for `CC1=C2C(=O)O[C@@H](c3ccoc3)[C@]2(C)CCC1`, the Potency result was “inactive”.
Same read-out and setting: for `CC(C)CC(=O)O[C@@H]1OC=C(CO[C@@H]2O[C@H](CO[C@@H]3O[C@H](CO)[C@@H](O)[C@H](O)[C@H]3O)[C@@H](O)[C@H](O)[C@H]2O)[C@H]2C[C@H](O)[C@@H](CO)[C@@H]12` the value was “inactive”; for `CC(C)C1(O[C@@H]2O[C@H](CO)[C@@H](O)[C@H](O)[C@H]2O)CC=C(CO)CC1` (some centres undefined), “inactive”.
`NCCOCCOCCNC(=O)Cc1ccc(Nc2nc(NCc3ccc(F)cc3)nc(NCC3CCCCC3)n2)cc1`: the Potency was 16.3 µM (active).
Regarding `COc1cc(C2OCC3C(c4ccc(OC5OC(CO)C(O)C(O)C5O)c(OC)c4)OCC23)ccc1O` (centres undefined), the Potency entry is “inactive”.
As for `CCOC(=O)[C@H]1O[C@@H]1C(=O)N[C@@H](CC(C)C)C(=O)NCCC(C)C`, the Potency entry was “inactive”.
For the compound `OC[C@H]1O[C@@H](Oc2cc(O)cc(-c3cc4ccc(O)cc4o3)c2)[C@H](O)[C@@H](O)[C@@H]1O`, the Potency result is “inactive”.
Regarding `C=C(C(=O)O)C1CCC(C)C2CCC(=O)OC2(C)C1` (centres undefined), the Potency entry is “inactive”.
Regarding `CC1CCC(=O)CC(O)C(O)CC(=O)O1` (centres undefined), the Potency entry is “inactive”.
Still for that read-out and setting: the same measure for `C=C1[C@@H]2CC[C@@]3(C)[C@H](c4ccoc4)OC(=O)C[C@]13O[C@H]1CC(=O)C(C)(C)[C@H](CC(=O)OC)[C@]12C`: “inactive”.
`CC1C/C=C/C=C\CCCCC(O)C/C=C/C(=O)O1` (centres undefined): the Potency entry was “inactive”.
On the same count and under the same terms, the same measure for `CC1=C(/C=C/C(C)=C/C=C/C(C)=C/C=C/C=C(C)/C=C/C=C(C)/C=C/C2=C(C)CCCC2(C)C)C(C)(C)CCC1`: 18.6 µM (active).
As for `CC1CCC2C(C)(C)C(O)CCC2(C)C12Cc1c(O)cc3c(c1O2)C(N)=NC3` (centres undefined), the Potency result was “inactive”.
Turning to `COC1C2=C(COC2=O)C2(C)CCCC(C)(CO)C2C1OC(=O)c1ccccc1` (centres undefined), the Potency entry is “inactive”.
Turning to `O=C(O[C@H]1[C@@H]2C=CO[C@@H](O[C@@H]3O[C@H](CO)[C@@H](O)[C@H](O)[C@H]3O)[C@@H]2[C@@]2(CO)O[C@@H]12)c1ccc(O)c(O)c1`, the Potency entry was “inactive”.
As to `OC[C@H]1O[C@@H](Oc2ccc3c(c2)OC[C@H]2c4cc5c(cc4O[C@@H]32)OCO5)[C@H](O)[C@@H](O)[C@@H]1O`, the Potency is 7.96 µM (active).
`C1CCN2CC3C[C@@H](CN4CCCC[C@@H]34)[C@H]2C1`: the Potency result was “inactive”.
For `CC1CCC2C(C)(C)CC(C)(CO)C2(O)C1C(=O)O` (centres undefined), the Potency entry was “inactive”.
Consider `C=C1CC[C@@H]2[C@](C)(CO[C@@H]3O[C@H](CO)[C@@H](O)[C@H](O)[C@H]3O)CCC[C@@]2(C)[C@@H]1CCC1=CCOC1=O`, for which the Potency result was “inactive”.
For `C=C1CCC[C@]2(C)C[C@]3(O)OC(=O)C(C)=C3C[C@@H]12`, the Potency result was “inactive”.
Take `O=C(O[C@@H]1O[C@H](CO)[C@@H](O)[C@H](O)[C@H]1O)c1c(O)cc(O)cc1/C=C/c1ccccc1`: the Potency result is “inactive”.
On to `C=C1CCC2C(C)(C)C(O)CCC2(C)C1CCC(C)CCOC(=O)CCC(=O)O` (centres undefined), for which the Potency entry is “inactive”.
With `COc1cc(/C=C/C(=O)OC2CC(OC(C)=O)C(OC(C)=O)C3C2CCC2C(=O)OC(c4ccoc4)CC23C)ccc1O[C@@H]1O[C@H](CO)[C@@H](O)[C@H](O)[C@H]1O` (some centres undefined), the Potency result was “inactive”.
The same measure, in the same setting: the same measure for `COC(=O)C1(Cc2ccc(O)cc2)OC(=O)C(OC)=C1c1ccc(O)cc1` (centres undefined): “inactive”; for `CC(=O)O[C@@H]1[C@@H](OC(=O)/C=C/c2ccccc2)[C@H](C)O[C@@H](O[C@H]2[C@@H]3C=CO[C@@H](O[C@@H]4O[C@H](CO)[C@@H](O)[C@H](O)[C@H]4O)[C@@H]3[C@@]3(CO)O[C@@H]23)[C@@H]1OC(C)=O`: “inactive”.
`C=CC(C)(O)CC/C=C(/C)C(=O)OC1C(OC2OCC(OC3OC(CO)C(O)C(O)C3O)C(OC3OCC(O)C(OC4OC(C)C(O)C(O)C4O)C3O)C2O)COC(OC(=O)C23CCC(C)(C)CC2C2=CCC4C5(C)CCC(OC6OC(CO)C(OC7OC(CO)C(O)C(OC8OCC(O)C(O)C8O)C7O)C(O)C6O)C(C)(C)C5CCC4(C)C2(C)CC3O)C1O` (centres undefined): the activity change, negative = cell killing is -25% [at 4.96 µM].
Consider `COc1c(OC2OC(CO)C(O)C(O)C2O)ccc(O)c1C(=O)OCc1ccccc1O[C@@H]1O[C@H](CO)[C@@H](O)[C@H](O)[C@H]1O` (some centres undefined), for which the Potency entry was “inactive”.
